This note sets out measurements from ChEMBL document CHEMBL2218924, “A broad activity screen in support of a chemogenomic map for kinase signalling research and drug discovery” (Biochem J, 2013).

Test [1] concerns the target T1, Serine/threonine-protein kinase TBK1 (Homo sapiens) (UniProt Q9UHD2).
T1 sequence (whole entry): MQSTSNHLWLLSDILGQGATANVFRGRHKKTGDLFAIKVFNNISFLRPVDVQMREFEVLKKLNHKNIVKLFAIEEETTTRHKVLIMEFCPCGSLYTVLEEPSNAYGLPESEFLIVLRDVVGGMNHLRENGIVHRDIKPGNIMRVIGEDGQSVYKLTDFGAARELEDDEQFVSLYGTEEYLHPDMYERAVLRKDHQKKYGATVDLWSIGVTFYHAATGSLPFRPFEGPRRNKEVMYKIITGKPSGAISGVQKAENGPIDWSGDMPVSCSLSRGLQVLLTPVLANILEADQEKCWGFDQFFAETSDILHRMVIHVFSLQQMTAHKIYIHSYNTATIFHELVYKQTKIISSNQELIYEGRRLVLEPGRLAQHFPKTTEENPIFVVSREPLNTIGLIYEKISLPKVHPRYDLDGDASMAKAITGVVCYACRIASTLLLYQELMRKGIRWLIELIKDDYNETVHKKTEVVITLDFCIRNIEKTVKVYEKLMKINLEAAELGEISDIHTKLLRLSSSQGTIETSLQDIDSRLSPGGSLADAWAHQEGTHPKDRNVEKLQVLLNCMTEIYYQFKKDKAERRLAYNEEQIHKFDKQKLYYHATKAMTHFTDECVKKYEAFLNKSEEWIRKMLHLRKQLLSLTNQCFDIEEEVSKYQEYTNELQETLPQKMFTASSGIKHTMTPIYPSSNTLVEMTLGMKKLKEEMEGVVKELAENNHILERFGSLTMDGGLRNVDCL
Particulars: at 10 µM.

Test [2] has as its target T2, TGF-beta receptor type-1 (Homo sapiens) (UniProt P36897).
T2 sequence (whole entry): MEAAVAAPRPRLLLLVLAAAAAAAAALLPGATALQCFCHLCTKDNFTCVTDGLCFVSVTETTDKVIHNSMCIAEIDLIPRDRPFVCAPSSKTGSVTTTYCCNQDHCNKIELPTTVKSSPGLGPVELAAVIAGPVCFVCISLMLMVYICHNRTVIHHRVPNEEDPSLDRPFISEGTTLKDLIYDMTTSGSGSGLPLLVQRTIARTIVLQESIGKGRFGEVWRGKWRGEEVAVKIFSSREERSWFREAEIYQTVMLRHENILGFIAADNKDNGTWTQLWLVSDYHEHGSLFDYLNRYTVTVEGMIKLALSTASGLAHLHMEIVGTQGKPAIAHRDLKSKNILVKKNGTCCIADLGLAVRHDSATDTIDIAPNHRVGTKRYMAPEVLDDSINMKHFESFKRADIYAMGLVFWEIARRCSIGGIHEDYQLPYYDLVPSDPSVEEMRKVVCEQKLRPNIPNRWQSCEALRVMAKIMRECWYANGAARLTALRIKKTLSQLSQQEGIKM
Particulars: at 1 µM.

Test [3] deals with T2, TGF-beta receptor type-1 (Homo sapiens). Particulars: at 10 µM.
For test [4], the target named is Insulin-like growth factor 1 receptor (Homo sapiens) (UniProt P08069). Particulars: at 1 µM.
Insulin-like growth factor 1 receptor (Homo sapiens), sequence (P08069 31-736 limits assumed): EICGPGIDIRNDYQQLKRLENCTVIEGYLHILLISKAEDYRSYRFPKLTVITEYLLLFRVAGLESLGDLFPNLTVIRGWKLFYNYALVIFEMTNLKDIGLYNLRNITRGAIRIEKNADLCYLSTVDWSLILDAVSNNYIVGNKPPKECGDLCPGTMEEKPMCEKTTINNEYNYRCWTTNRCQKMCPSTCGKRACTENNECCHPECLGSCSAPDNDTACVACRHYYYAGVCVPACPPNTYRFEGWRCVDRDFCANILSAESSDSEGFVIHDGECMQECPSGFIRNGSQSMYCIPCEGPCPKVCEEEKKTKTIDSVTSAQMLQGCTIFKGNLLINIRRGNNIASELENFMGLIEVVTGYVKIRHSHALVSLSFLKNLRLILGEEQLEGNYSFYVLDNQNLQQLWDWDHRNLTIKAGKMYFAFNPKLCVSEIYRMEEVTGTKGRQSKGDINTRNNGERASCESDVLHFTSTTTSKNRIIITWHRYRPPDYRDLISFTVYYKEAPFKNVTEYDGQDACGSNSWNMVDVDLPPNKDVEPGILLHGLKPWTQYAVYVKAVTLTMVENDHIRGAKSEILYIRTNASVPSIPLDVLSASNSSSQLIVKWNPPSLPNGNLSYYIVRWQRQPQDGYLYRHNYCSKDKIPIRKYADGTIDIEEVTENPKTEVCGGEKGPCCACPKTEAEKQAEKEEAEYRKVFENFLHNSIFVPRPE
Insulin-like growth factor 1 receptor (Homo sapiens), sequence (P08069 741-1367 limits assumed): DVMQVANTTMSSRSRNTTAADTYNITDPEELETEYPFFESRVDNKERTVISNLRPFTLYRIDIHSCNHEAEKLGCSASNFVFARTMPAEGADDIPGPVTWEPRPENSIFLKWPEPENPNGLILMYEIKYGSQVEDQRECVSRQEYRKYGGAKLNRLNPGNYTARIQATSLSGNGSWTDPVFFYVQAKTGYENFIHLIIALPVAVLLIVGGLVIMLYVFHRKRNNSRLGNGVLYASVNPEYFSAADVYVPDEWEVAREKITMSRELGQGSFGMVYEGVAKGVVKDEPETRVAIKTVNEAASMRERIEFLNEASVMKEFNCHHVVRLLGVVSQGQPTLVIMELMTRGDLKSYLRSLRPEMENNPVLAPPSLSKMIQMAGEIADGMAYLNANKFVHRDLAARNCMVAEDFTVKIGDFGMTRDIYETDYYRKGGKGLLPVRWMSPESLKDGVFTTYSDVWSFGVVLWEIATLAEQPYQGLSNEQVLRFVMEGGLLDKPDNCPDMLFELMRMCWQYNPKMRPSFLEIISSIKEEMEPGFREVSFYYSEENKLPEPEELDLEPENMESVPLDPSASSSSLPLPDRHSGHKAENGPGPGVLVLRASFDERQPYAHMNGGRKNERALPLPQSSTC
For test [5] the target is unchanged. Particulars: at 10 µM.
Test [6] deals with T3, Inhibitor of nuclear factor kappa-B kinase subunit alpha (Homo sapiens) (UniProt O15111).
T3 sequence (whole entry): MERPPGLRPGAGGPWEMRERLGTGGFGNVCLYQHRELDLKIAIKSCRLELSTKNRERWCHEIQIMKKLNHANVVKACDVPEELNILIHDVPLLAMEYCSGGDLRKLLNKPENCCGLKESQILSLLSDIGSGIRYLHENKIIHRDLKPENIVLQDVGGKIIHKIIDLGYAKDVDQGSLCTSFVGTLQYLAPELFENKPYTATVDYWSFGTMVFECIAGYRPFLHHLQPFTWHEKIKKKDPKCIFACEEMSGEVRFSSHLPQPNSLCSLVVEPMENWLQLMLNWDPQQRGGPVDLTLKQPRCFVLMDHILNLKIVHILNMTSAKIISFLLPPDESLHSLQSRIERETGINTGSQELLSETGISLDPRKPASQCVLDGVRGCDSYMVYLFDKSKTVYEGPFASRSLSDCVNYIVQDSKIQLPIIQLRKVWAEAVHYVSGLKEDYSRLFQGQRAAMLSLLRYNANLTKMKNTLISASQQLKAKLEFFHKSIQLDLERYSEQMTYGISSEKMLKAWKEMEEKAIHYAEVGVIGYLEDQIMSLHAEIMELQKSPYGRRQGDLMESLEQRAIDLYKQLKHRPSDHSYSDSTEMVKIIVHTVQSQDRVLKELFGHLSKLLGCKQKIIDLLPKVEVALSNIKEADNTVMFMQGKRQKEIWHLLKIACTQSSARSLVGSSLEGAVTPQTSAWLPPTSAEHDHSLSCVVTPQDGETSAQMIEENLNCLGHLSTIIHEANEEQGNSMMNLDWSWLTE
Particulars: at 1 µM.

Test [7] deals with T3, Inhibitor of nuclear factor kappa-B kinase subunit alpha (Homo sapiens). Particulars: at 10 µM.
Test [8] has as its target T4, Inhibitor of nuclear factor kappa-B kinase subunit beta (Homo sapiens) (UniProt O14920).
T4 sequence (whole entry): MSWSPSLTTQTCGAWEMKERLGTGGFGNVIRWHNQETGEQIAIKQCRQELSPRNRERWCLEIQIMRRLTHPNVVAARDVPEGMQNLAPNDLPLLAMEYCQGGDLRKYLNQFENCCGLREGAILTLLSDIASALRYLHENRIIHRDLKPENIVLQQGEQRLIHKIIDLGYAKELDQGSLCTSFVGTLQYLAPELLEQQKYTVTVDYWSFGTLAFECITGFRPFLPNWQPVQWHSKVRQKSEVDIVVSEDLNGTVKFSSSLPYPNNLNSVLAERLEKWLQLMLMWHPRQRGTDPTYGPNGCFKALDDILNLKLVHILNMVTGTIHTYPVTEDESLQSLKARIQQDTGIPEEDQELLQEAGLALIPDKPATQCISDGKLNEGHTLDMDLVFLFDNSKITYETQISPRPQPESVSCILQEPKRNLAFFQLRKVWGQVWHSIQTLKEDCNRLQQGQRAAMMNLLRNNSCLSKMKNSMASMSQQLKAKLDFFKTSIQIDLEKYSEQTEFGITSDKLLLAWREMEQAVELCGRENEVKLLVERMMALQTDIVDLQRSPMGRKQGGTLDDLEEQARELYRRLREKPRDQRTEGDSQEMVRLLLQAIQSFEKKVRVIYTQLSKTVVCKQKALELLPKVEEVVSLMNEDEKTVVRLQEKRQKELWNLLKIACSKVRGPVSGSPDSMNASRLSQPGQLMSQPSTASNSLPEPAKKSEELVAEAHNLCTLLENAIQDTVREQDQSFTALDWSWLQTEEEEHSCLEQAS
Particulars: at 1 µM.

Test [9] concerns the target T4, Inhibitor of nuclear factor kappa-B kinase subunit beta (Homo sapiens). Particulars: at 10 µM.
Test [10] addresses Insulin receptor (Homo sapiens) (UniProt P06213). Particulars: at 1 µM.

Insulin receptor (Homo sapiens), sequence (P06213 28-758 limits assumed): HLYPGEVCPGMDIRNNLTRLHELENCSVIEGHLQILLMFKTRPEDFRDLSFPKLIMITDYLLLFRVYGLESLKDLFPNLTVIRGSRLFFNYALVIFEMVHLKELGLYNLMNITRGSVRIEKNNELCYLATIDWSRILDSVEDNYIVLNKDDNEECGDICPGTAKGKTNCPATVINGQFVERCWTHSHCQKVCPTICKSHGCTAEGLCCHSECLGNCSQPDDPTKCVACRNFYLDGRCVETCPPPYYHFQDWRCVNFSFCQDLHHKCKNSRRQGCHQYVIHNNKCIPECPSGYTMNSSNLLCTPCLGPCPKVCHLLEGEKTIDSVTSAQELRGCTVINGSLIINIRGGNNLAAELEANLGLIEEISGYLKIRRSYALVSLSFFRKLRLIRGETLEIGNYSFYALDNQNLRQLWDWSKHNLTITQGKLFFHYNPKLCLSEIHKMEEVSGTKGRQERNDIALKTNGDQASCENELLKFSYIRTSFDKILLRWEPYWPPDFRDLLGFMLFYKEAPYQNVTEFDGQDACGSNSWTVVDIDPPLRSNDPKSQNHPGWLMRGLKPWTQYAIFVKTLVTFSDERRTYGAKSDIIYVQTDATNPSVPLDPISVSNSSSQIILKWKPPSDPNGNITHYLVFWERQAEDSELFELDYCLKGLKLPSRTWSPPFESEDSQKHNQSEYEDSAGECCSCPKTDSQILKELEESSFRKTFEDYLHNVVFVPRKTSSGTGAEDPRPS
Insulin receptor (Homo sapiens), sequence (P06213 763-1382 limits assumed): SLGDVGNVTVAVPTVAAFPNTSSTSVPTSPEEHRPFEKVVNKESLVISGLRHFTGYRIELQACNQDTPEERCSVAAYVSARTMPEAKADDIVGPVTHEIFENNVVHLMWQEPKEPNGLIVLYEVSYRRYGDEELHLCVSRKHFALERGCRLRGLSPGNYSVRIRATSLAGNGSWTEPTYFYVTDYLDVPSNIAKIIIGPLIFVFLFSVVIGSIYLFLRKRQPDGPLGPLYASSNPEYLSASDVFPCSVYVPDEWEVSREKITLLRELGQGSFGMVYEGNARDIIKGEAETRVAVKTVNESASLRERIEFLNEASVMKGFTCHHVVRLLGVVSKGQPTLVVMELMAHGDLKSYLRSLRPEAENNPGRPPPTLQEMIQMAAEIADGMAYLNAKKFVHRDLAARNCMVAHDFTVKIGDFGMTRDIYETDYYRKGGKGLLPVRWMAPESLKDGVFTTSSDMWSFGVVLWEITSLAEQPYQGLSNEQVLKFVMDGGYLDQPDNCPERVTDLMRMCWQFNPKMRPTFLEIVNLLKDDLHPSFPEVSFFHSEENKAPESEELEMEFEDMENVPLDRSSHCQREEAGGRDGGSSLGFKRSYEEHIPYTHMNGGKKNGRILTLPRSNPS

With `Cc1nc2cc3nc(-c4cccs4)cnc3cc2n1C`, the residual activity in [1] was 87%; in test [2], 98%; in test [3], 118%; in test [4] it was 115%; in [5], 106%; in [6] it was 125%. The residual activity in test [7] worked out at 106%; in test [8] it was 106%; in [9], 106%; in test [10] it was 117%.

The term residual activity denotes the signal under treatment as a percentage of the control signal.
